# A selection: hits, their analogues and other compounds. The true share with any hit is near 1.3%.
# GRP78 ERSR act = inducers of ER stress response in human glioma cells; U87-MG GRP78 promoter luciferase reporter, 16 h; Potency, µM, without a hit: at the highest dose activation, usual class: activators; hit rate 0.02% among 420,000; AID 602332; further: potency means the concentration at half of the fitted maximal effect; series mostly up to about 76 µM; % of control where 0% means no effect; nearly all actives have a fitted effect of over 35% in size
#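 Stably transfected U87-MG glioma cells carrying a GRP78-based luciferase sensor; 16 h compound incubation. Luminescence end-point read 10 min after Bright-Glo addition at room temperature.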
# Vif-APOBEC3F blk = inhibitors of Vif-A3F interaction; AID 602313; Potency, µM (doses to about 46.1 µM), without a hit: top-dose activity, negative = active; HeLa A3F-eYFP + Vif (tagged APOBEC3F with the HIV-1 protein that degrades it), YFP fluorescence increase; hit rate 0.2% among 390,000; further: potency means the concentration at half of the fitted maximal effect; % of control where 0% means no effect; nearly all actives have a fitted effect of over 65% in size
#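 Fluorescence increase (Ex 488/Em 500-530) after overnight compound treatment at 37 deg C flags inhibition of Vif-driven A3F-eYFP loss in stable HeLa A3F-eYFP/Vif cells seeded overnight beforehand.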
# TRPML1 agonist = agonists of human TRPML1 channel; Q9GZU1; TRPML1-expressing cells, Ca2+ dye fluorescence, FDSS; activation, % (no concentration beside the values); hit rate 0.12% among 410,000; AID 624414; in the data active means activation above about 50%; inconclusive means mostly about 30% to 49%; further: 0% is about no effect
#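 Calcium fluorescence on an FDSS kinetic reader gave the read-out. Tet-induced TRPML1-DL cells were plated overnight, dye-loaded (Ca8 with quencher, 45-90 min, room temperature, dark), then read 110 s after compound addition, and again 110 s after 4uM final 54-4 (EC80).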
# Vif-A3G inh = inhibitors of Vif-APOBEC3G interaction | Potency, µM (doses to about 46.1 µM), for inactives: at the top dose activity, negative = active, usual class: inhibitors | HeLa A3G-eYFP + Vif (tagged APOBEC3G with the HIV-1 protein that degrades it), YFP fluorescence, overnight | hit rate 0.076% among 410,000; further: potency means the concentration at half of the fitted maximal effect; on the % scale 0 is the no-effect control and ±100 the full control effect; nearly all actives have a fitted effect of over 60% in size
# Target sequence (Q9HC16 whole entry, looked up): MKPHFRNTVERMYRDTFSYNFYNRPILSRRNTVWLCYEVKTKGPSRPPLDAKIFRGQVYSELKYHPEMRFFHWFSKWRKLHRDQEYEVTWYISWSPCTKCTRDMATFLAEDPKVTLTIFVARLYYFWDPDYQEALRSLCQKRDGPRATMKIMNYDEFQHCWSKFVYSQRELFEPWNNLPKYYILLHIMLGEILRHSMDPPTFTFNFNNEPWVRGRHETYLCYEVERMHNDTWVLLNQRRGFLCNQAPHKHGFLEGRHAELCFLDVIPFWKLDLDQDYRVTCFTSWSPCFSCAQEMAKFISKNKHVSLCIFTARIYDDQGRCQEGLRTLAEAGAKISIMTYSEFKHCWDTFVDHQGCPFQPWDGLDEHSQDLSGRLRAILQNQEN
#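 HeLa cells stably expressing Vif and C-terminally eYFP-tagged A3G, seeded overnight at 37 deg C, then exposed to compound by pintool overnight at 37 deg C. Rise in yellow fluorescence (Ex 488/Em 500-530, Acumen) marks blocked Vif-driven A3G degradation.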
# 12-LOX inh = inhibitors of human 12S-lipoxygenase ALOX12; hit rate 1.1% among 580,000; purified 12hLO, xylenol orange hydroperoxide absorbance; Potency, µM (doses to about 108 µM), inactives show at the top dose activity change, negative = inhibition, usual class: inhibitors; P18054; further: potency means the concentration at half of the fitted maximal effect; on the % scale 0 is the no-effect control and ±100 the full control effect
#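 Purified human 12hLO at 150 nM in 25 mM Hepes, 0.01% Triton X-100, pH 7.0, preincubated 15 min at room temperature with compound. Reaction started with 40 uM arachidonic acid, 30 min at room temperature. Hydroperoxide measured by Fe-xylenol orange, 573/405 nm absorbance ratio.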
# TRPML1 inh = human mucolipin-1 channel inhibition | Q9GZU1 | TRPML1-inducible cells, Ca2+ dye fluorescence, FDSS; active compounds read low; inhibition of EC80 agonist-evoked calcium signal | activity change, negative = inhibition, % (test concentration not listed) | hit rate 0.02% among 390,000 | AID 624415; in the data active means activity change below about -50%; inconclusive means between about -30% and that limit;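 further: stimulus is agonist 54-4 at its EC80 concentration; on the % scale 0 is the no-effect control and ±100 the full control effect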
#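 TRPML1-DL cells, Tet-induced overnight (~16 h, 37 °C) at 1,500 cells/well, were loaded with Ca8 no-wash dye plus quencher for 45-90 min at room temperature. Compounds were pinned during FDSS kinetic reading; agonist 54-4 at EC80 (4 uM final) then added.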
# * = called active by the depositor; ? = inconclusive; · = not tested or not shown; ! = repeats disagree. Unless noted, the call rests on the fitted dose curve; in most records, active means well fitted curve in the direction sought with a large enough effect; inconclusive means small, poorly fitted or top-dose-only effect, or another doubt; inactive means no such curve, though single readings can be large; an effect the other way counts as inactive or inconclusive.
SMILES,GRP78 ERSR act,Vif-APOBEC3F blk,TRPML1 agonist,Vif-A3G inh,12-LOX inh,TRPML1 inh
Cc1ccc(NS(=O)(=O)c2ccc(C(=O)NNC(=O)c3ccccc3O)cc2)cc1,0.6%,-10.4%,1.9,-2.7%,44.7µM*,1.6
CC(C)Cc1nnc(NC(=O)c2cc(=O)c3cc(Cl)cc(Cl)c3o2)s1,·,·,·,·,5.3%,·
Nc1nccnc1C(=O)Nc1ccc(OCc2ccccc2)cc1,·,·,·,·,10.2%,·
COc1cc(C(=O)NC(=S)NC(C)C)cc(OC)c1OC,1.2%,-12.5%,2.2,-8.6%,35.5µM*,-28.7
O=C(CCl)N1c2ccccc2SCC1c1ccccc1 (stereo not drawn),-19.2%,1.6%,2.4,?,20µM*,-12.7
CN(C)c1ccc(/C=C/c2ccnc3ccccc23)cc1O,-2.2%,·,23.9,11.2µM*,·,·
CS(=O)(=O)c1cccc(OCC(=O)c2ccc(F)cc2)c1,·,·,·,·,-9.3%,·
Cc1ccc(C2NC(=O)c3c(sc(C)c3C)N2)c(O)c1 (stereo not drawn),13.4%,-14.7%,1.2,-4.4%,39.8µM*,-9.3
COc1cc(C(=O)/C=C/c2cccs2)ccc1OCC(=O)O,·,·,·,·,8.8%,·
Cc1ccc(C)c(/C(O)=C2\C(=O)C(=O)N(c3nnc(C)s3)C2c2ccc(C(C)C)cc2)c1 (stereo not drawn),·,·,·,·,44.7µM*,·
CC(=O)N1CCC(NC(=O)Cn2c(C)cc3ccccc32)CC1,·,·,·,·,8.3%,·
COc1cc(Cl)c(C)cc1NC(=O)C(C)N1CCN(S(=O)(=O)Cc2ccccc2)CC1 (stereo not drawn),·,·,·,·,-8.0%,·
O=C(Nc1cccnc1)Nc1ccc(Br)cc1Cl,7.2%,-1.5%,-0.4,0.5%,15.8µM*,-5.6
Cc1ccc(NC(=S)/C(C#N)=C2/Nc3ccccc3S2)cc1,-1.7%,-0.7%,-0.4,-15.6%,12.6µM*,27.2
O=C(c1ccc2c(=O)n(-c3ccccc3F)cnc2c1)N1CCOCC1,·,·,·,·,-3.9%,·
Cc1sc(/N=C/c2cccc3ccccc23)c(C#N)c1C,·,·,·,·,-67.0%,·
Cc1noc(C)c1S(=O)(=O)N(C)CC(=O)Nc1ccccc1C(C)C,·,·,·,·,-8.1%,·
Cc1cccc2sc(N(CCCN(C)C)C(=O)c3ccc4ncsc4c3)nc12,1.1%,-2.1%,0.9,-0.2%,?,-8.0
CC(C)(C)C(=O)Nc1ccc(NC(=O)c2ccc3nc[nH]c3c2)cc1,·,·,·,·,35.1%,·
O=C(COC(=O)c1c2c(nc3ccccc13)/C(=C/c1ccco1)CC2)NC1CCCC1,0.9%,?,4.6,-22.1%,25.1µM*,-18.1
CC1(C)CC(N2CCCC2)=CC(=[N+]2CCCCC2)C1,-2.2%,5.6%,5.3,9.4%,39.8µM*,-5.2
Cc1cc(Cl)ccc1-c1nc(NCc2ccccc2)nc2ccsc12,4.0%,·,-0.4,1.0%,39.8µM*,·
COc1cc(C2CC(=O)Nc3nc(C)[nH]c(=O)c32)cc(OC)c1OC (stereo not drawn),·,·,·,·,-7.9%,·
CCNc1c(NC(=O)c2cc(OC)c(OC)c(OC)c2)c(=O)oc2ccccc12,·,·,·,·,-0.8%,·
Cc1ccn2c(NCc3ccccc3)c(-c3cccc(SC4CCCCC4)c3)nc2c1,-0.9%,-0.2%,-1.0,2.2%,?,30.7
SMILES,GRP78 ERSR act,Vif-APOBEC3F blk,TRPML1 agonist,Vif-A3G inh,12-LOX inh,TRPML1 inh
COc1ccc(-c2cc(-c3n[nH]c(=S)n3-c3cc(OC)ccc3OC)[nH]n2)cc1,-2.1%,-8.6%,0.1,-20.3%,44.7µM*,11.8
COc1cc(OC)cc(-c2nnc(Cc3ccccc3Cl)o2)c1,·,·,·,·,37.3%,·
Cc1ccc(OC2(C(=O)NC(C)c3cn4ncsc4n3)CCNCC2)cc1 (stereo not drawn),·,·,·,·,14.1µM*,·
Clc1ccc(Oc2cc(-c3nc4ccccc4s3)c3ccccc3n2)cc1,·,·,·,·,3.2%,·
O=C(/C=C/c1ccccc1Cl)N[C@@H]1C[C@H]2CC[C@@H]1C2,·,·,·,·,-3.8%,·
COc1cc(/C=C(\C#N)C(=O)NCC2CCCO2)ccc1OCCC(C)C (stereo not drawn),2.0%,2.6%,52.4*,2.7%,9.0%,-18.8
CC(C)CC(C(=O)NC1CCN(Cc2ccccc2)CC1)N1Cc2ccccc2C1=O (stereo not drawn),·,·,·,·,4.0%,·
Fc1ccc(CNC(=S)NCc2ccc(Cl)c(Cl)c2)cc1,·,·,·,·,31.6µM*,·
CC1(C)C2CC=C(/C=N/NC(=S)NCc3ccccc3)C1C2 (stereo not drawn),·,·,·,·,35.5µM*,·
CC(=O)c1coc2c1cc(O)c1ccccc12,11.8%,-8.8%,0.2,-9.6%,13.9%,15.2
CCN1/C(=C/c2sc(-c3ccccc3C)c[n+]2C)Sc2ccccc21,-10.3%,-4.2%,-0.8,-0.5%,?,29.1
Cc1nn(-c2ccccc2)c(Cl)c1/C=C1\SC(=S)N(CCCCCC(=O)O)C1=O,-3.7%,10.5%,0.2,-6.9%,-23.9%,1.7
CCCCCCCC/C=C\CCCCCCCC(=O)NCCc1ccc(O)c(O)c1,-4.3%,-8.2%,-0.6,-25.5%,5.62µM*!,30.2
COCCN=C1Sc2nc3c(C)cccc3cc2CN1Cc1ccco1,5.1%,-2.3%,-0.1,-0.9%,31.6µM*,11.0
Oc1c(CN2CCOCC2)ccc2ccccc12,-1.5%,12.7%,-0.3,-4.8%,44.7µM*,-0.4
Cc1ccc(N2C(N)=C(C#N)C(c3ccsc3)C3=C2CC(C)(C)CC3=O)cc1 (stereo not drawn),-2.1%,-0.1%,57.2*,-15.4%,?,-2.1
CCCN(Cc1cc(=O)[nH]c2c(OC)cccc12)C(=O)Nc1ccccc1OCC,·,·,·,·,17.8%,·
Cc1cc2cc(CNC(=S)Nc3ccc(OC(F)F)cc3)ccc2n1C,-1.6%,-3.9%,0.2,3.8%,35.5µM*,-0.7
COc1cccc(-c2ccc(=O)n(CC(=O)NCCN3CCOCC3)n2)c1,-2.8%,-3.5%,-0.5,-1.1%,11.4%,-63.1*
CCCc1sc(C(=O)OC(C)C(=O)Nc2cc(C)on2)cc1CC (stereo not drawn),·,·,·,·,0.0%,·
Cc1cccc([C@H]2[C@@H]3C=CCC[C@@H]3C(=O)N2Cc2ccccc2)c1,-2.1%,0.6%,-1.0,-2.0%,28.2µM*,3.1
